Reference: PubChem BioAssay AID729 (The Scripps Research Institute Molecular Screening Center, 2007)
About 450 (0.46%) of roughly 97,000 compounds were called active. For the sample, actives were picked, then their nearest neighbours and some compounds at random. Values without a mark were called inactive. No stated cut-off is given here; in the data, active means activation above about 16%; inactive means the rest.

Each molecule was assayed against Sphingosine 1-phosphate receptor 2 (Homo sapiens) (UniProt O95136) (assay: activation of human S1P2 receptor – cell-based, primary screen (AID 729;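 further: 0% = vehicle low control and 100% = maximal reference agonist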)). Settings: S1P2-expressing cell line, agonist reporter read-out; at 4.5 µM; hits give high values.
Chain of Sphingosine 1-phosphate receptor 2 (Homo sapiens) (O95136 whole entry, looked up): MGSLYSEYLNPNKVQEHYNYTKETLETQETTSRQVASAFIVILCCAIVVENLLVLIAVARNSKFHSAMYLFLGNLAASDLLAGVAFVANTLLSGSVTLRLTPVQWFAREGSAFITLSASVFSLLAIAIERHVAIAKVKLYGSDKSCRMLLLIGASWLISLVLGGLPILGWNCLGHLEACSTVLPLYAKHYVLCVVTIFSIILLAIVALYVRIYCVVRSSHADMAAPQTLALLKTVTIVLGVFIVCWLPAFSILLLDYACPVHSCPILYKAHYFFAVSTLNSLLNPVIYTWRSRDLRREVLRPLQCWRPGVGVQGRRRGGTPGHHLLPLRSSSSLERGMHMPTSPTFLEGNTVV

For COc1cc(Cn2c(N)c(C(=O)NCc3ccco3)c3nc4ccccc4nc32)cc(OC)c1OC, the activation was 28.7% (active).

In order of rising activation:
1. OC(Cn1c2ccccc2c2ccccc21)C[n+]1ccccc1 (stereo not given)  -10.8%
2. O=c1c2ccccc2nc(-c2ccc(Cl)cc2Cl)n1-c1ccncc1  -3.53%
3. CCOC(=O)c1c(N)n(CCN2CCOCC2)c2nc3ccccc3nc12  -0.82%
4. CCOC(=O)c1c(N)n(Cc2ccccc2)c2nc3ccccc3nc12  1.34%
